# Assay results: PubChem BioAssay (NCATS)
# Results filed as inconclusive are left out. A call without a number means that no potency is given here. Unmarked numbers belong to inactive results. Calls of active or inactive are those of the source. The call rests on the fitted dose curve; in most records, active means well fitted curve in the direction sought with a large enough effect; inconclusive means small, poorly fitted or top-dose-only effect, or another doubt; inactive means no such curve, though single readings can be large; an effect the other way counts as inactive or inconclusive. Where a SMILES comes first, the peptide text is derived from it.
# Legend:
# [1] = molecular target: Calcium and integrin-binding protein 1 (Homo sapiens) (UniProt Q99828); assay: Primary qHTS for Identification of Calcium Integrin Binding Protein 1 (CIB1) Competitor (AID 1508620);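 further: GST tagged CIB1 binding a fluorescein labelled alphaIIb integrin peptide tracer; top concentration of the series differs between compounds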
# Calcium and integrin-binding protein 1 (Homo sapiens), sequence (Q99828 whole entry, looked up): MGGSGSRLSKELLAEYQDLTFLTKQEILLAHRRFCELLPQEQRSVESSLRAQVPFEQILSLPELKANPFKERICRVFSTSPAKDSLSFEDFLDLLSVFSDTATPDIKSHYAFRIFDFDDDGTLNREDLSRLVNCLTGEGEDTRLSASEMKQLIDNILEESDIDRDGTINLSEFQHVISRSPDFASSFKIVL
# Procedure, shortened: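 Fluorescence polarization competition: CIB1-GST (1 uM final) preincubated with compound 15 min at room temperature, then FITC-labeled alphaIIb peptide (100 nM final) added for another 15 min. Polarization read at Ex 480/Em 540.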
# [2] = Primary qHTS for inhibitors of nuclear receptor binding SET domain protein 2 (NSD2) in an isogenic RCH-ACV NSD2 p.E1099K mutant (9B) (AID 1645876); further: nearly all actives have a fitted effect of over 70% in size; further: potency means the concentration at half of the fitted maximal effect
# [3] = Primary qHTS for inhibitors of nuclear receptor binding SET domain protein 2 (NSD2) in an RCH-ACV wild type WT cells (2C) (AID 1645877); further: nearly all actives have a fitted effect of over 70% in size; further: potency means the concentration at half of the fitted maximal effect
Compound,Potency [1],Potency [2],Potency [3],"activity change, negative = viability loss [2]","activity change, negative = cell killing [3]","activity change, negative = inhibition [1]"
C[C@H]1[C@H](C)C[C@@H](C(=O)O)C2CC[C@]3(C)C(=CC[C@@H]4[C@@]5(C)CC[C@H](O)C(C)(C)[C@@H]5CC[C@]43C)[C@@H]21 (stereo partly drawn),inactive,inactive,inactive,,,
CC1=C(CC/C(C)=C/C(=O)O)[C@@]2(C)CCCC(C)(C)C2CC1=O (stereo partly drawn),inactive,inactive,inactive,,,
CCc1cc(CC[C@]2(C3CCCC3)CC(O)=C(Cc3nc4nc(C)cc(C)n4n3)C(=O)O2)cc(CC)n1,inactive,inactive,inactive,,,
C[C@@H]1CC2OC(=O)C3=C2C(CCC3O)[C@@]12C[C@@H](c1ccoc1)OC2=O (stereo partly drawn),inactive,inactive,inactive,,,
CC1(C)CC[C@]2(C(=O)O[C@@H]3O[C@H](CO)[C@@H](O)[C@H](O)[C@H]3O)CC[C@]3(C)C(=CCC4[C@@]5(C)C[C@@H](O)[C@H](O)[C@@](C)(CO)C5[C@H](O)C[C@]43C)C2C1 (stereo partly drawn),inactive,inactive,inactive,,,
CC1=C(CO)CC(C(C)C2CCC3C4CC=C5CC(OC6OC(COC7OC(CO)C(O)C(O)C7O)C(O)C(O)C6O)CC(O)C5(C)C4CCC23C)OC1=O (stereo not drawn),inactive,inactive,inactive,,,
CSCC[C@H](NC(=O)[C@H](CO)NC(=O)[C@H](CCC(=O)O)NC(C)=O)C(=O)N[C@H](C=O)CC(=O)O (Ac-ESMD-aldehyde),inactive,,,-10.4% [at 9.23 µM],-15.7% [at 9.23 µM],
C=CCC1=C[C@]2(OC)[C@H](C)[C@@H](c3ccc(OC)c(OC)c3)O[C@]2(OC)CC1=O,inactive,inactive,inactive,,,
C=CC1(C)CC2CCC3C(C)(C(=O)O)CCCC3(C)C2=CC1=O (stereo not drawn),inactive,inactive,inactive,,,
CC(=O)OCC1OC(OC2COC(OC3COC(OC4C(OC5C(CO)OC(OC6CCC7(C)C(CCC8(C)C7CC=C7C9CC(C)(C)CCC9(C(=O)OC9OC(CO)C(O)C(O)C9OC9OCC(OC%10OCC(O)(CO)C%10O)C(O)C9O)C(O)CC78C)C6(C)C)C(O)C5O)OCC(O)C4O)C(O)C3O)C(O)C2O)C(OC(=O)/C=C/c2ccccc2)C(O)C1OC(C)=O (stereo not drawn),,1250 nM (active),1990 nM (active),,,-1.97% [at 12.4 µM]
CC1(C(=O)O)CCCC2(C)C3CCC4CC3(CCC12)CC4C(=O)O (stereo not drawn),inactive,inactive,inactive,,,
CC(=O)OC(C)C(C)(O)C(=O)O[C@@H]1CC[C@]2(C)CC(=O)C(=C(C)C)C[C@H]2[C@]1(C)OC(C)=O (stereo partly drawn),inactive,inactive,inactive,,,
OC[C@H]1O[C@@H](OCc2ccccc2)[C@H](O)[C@@H](O)[C@@H]1O,inactive,inactive,inactive,,,
CCN1CCN(C(=O)N[C@@H](C(=O)N[C@@H]2C(=O)N3[C@@H]2SC(C)(C)[C@@H]3C(=O)O)c2ccccc2)C(=O)C1=O,inactive,inactive,inactive,,,
O=C(O)CCc1cccc(O)c1O[C@@H]1O[C@H](CO)[C@@H](O)[C@H](O)[C@H]1O,inactive,inactive,inactive,,,
C[C@@H]1O[C@@H](O[C@H]2[C@H](O[C@H]3[C@H](O[C@H]4CC[C@@]5(C)C(CC[C@]6(C)C5CC=C5[C@@H]7CC(C)(C)C[C@@H](O)[C@]7(C)CC[C@]56C)[C@@]4(C)CO)O[C@H](C(=O)O)[C@@H](O)[C@@H]3O)O[C@H](C(=O)O)[C@H](O)[C@@H]2O)[C@H](O)[C@H](O)[C@H]1O (stereo partly drawn),inactive,,,4.66% [at 9.23 µM],2.89% [at 9.23 µM],
OC[C@H]1O[C@@H](OCCc2ccccc2)[C@H](O)[C@@H](O)[C@@H]1O,inactive,inactive,inactive,,,
CC(C)C1NC(=O)CNC(=O)C2CCCN2C(=O)C(Cc2c[nH]c3ccccc23)NC(=O)CNC(=O)C(Cc2ccc(O)cc2)NC(=O)CNC1=O (stereo not drawn) (cyclo(GVGYGWP); configuration not given here),inactive,inactive,inactive,,,
COC(=O)C1=CO[C@@H](O[C@@H]2O[C@H](CO)[C@@H](O)[C@H](O)[C@H]2O)[C@@H]2C(C)CC(=O)[C@]12O (stereo partly drawn),inactive,inactive,inactive,,,
C[C@]1(O)CC[C@@H]2C(C(=O)O)=CO[C@@H](O[C@@H]3O[C@H](CO)[C@@H](O)[C@H](O)[C@H]3O)[C@@H]21,inactive,inactive,inactive,,,
CC/C=C\C(O)C(O)C1=C(C)C(=O)C2(O1)C(=O)NC(OC)(C(=O)c1ccccc1)C2O (stereo not drawn),inactive,inactive,inactive,,,
